{"source": "ChEMBL document CHEMBL1961873", "about": "“Compounds: GSK PKIS; Assays: Nanosyn kinase panel” (2012);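 further: reported figure is an averaged inhibition value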", "data": [{"target": "Mitogen-activated protein kinase kinase kinase kinase 4 (Homo sapiens) (UniProt O95819)", "sequence (O95819 2-1239 limits assumed)": "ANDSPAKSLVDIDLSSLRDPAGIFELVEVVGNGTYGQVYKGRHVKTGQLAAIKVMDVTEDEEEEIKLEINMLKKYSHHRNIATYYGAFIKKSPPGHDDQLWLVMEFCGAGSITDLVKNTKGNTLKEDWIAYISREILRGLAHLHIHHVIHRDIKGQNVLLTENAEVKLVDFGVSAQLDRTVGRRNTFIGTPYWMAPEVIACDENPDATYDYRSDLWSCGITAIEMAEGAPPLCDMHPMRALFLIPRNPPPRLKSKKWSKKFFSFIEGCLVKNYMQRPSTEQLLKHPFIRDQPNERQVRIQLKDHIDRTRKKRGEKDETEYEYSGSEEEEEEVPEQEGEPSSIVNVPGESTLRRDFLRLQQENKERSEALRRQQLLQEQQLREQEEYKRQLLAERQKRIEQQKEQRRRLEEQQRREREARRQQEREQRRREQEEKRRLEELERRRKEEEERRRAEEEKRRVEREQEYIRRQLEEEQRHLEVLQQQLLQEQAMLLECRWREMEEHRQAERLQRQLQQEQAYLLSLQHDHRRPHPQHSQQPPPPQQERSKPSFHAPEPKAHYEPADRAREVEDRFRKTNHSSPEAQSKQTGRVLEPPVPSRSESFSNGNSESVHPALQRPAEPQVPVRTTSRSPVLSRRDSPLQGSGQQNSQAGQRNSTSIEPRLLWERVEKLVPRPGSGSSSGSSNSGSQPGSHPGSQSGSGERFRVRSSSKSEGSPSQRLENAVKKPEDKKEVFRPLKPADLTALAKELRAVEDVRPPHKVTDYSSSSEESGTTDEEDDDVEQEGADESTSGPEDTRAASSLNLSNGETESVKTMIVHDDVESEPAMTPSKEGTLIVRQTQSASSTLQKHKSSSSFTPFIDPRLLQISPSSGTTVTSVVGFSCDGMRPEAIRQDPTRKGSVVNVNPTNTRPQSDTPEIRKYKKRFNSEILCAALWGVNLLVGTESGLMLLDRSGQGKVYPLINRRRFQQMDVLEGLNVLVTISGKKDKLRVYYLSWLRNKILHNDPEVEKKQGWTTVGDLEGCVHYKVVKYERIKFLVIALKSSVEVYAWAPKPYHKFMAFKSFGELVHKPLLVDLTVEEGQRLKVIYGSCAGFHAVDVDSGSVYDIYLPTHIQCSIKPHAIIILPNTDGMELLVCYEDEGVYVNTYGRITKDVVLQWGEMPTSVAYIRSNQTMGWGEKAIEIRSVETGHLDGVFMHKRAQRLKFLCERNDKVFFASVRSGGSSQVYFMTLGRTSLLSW", "settings": "at 1 µM", "units": {"inhibition": "%"}, "values": [{"smiles": "Nc1nccc(-c2c(-c3ccc(F)cc3)nn3cc(C(F)(F)F)ccc23)n1", "inhibition": 2.37}, {"smiles": "CN1CCN(C(=O)c2ccc(NC(=O)Nc3ccc(N(C)c4ccnc(Nc5ccc(CS(C)(=O)=O)cc5)n4)cc3)cc2)CC1", "inhibition": 58.6}, {"smiles": "CCn1c(-c2nonc2N)nc2c(C#CC(C)(C)O)nc(OCCNC)cc21", "inhibition": 6.25}, {"smiles": "COc1ccc(-c2nn3ncccc3c2-c2ccnc(Nc3cccc(C(F)(F)F)c3)n2)cc1", "inhibition": 4.62}, {"smiles": "Cc1ccc(C(=O)NC2CC2)cc1-c1ccc2[nH]ncc2c1", "inhibition": -0.85}, {"smiles": "Cc1ccc2c(c1)/C(=N/Nc1ccc(S(N)(=O)=O)cc1)C(=O)N2", "inhibition": 72.3}, {"smiles": "FC(F)(F)c1ccc(-c2nn3ncccc3c2-c2ccnc(Nc3ccc4c(c3)OCCO4)n2)cc1", "inhibition": 12}, {"smiles": "NS(=O)(=O)c1ccc(Nc2cc(-c3cccc(O)c3)n[nH]2)cc1", "inhibition": 17.6}, {"smiles": "Cc1cc(O)cc(C)c1/C=C/c1cncc(C(=O)N(C)C)c1", "inhibition": 12.6}, {"smiles": "COc1cc(Nc2nccc(-c3cnn4ncccc34)n2)cc(OC)c1", "inhibition": 78.9}, {"smiles": "COc1cccc(-n2ncc3c(N/N=C/c4ccc(C)cc4)ncnc32)c1", "inhibition": 21}, {"smiles": "[O-][S+]1CCN(Cc2ccc(-c3ccc4ncnc(Nc5ccc(OCc6ccccc6)c(Cl)c5)c4c3)o2)CC1", "inhibition": 3.32}, {"smiles": "COc1ccc2ncnc(Nc3ccc(OCc4ccccc4)cc3)c2c1", "inhibition": 7.18}, {"smiles": "CN(C)C(=O)O[C@H]1CN[C@H](C#Cc2cc3ncnc(Nc4ccc(OCc5cccc(F)c5)c(Cl)c4)c3s2)C1", "inhibition": 4.23}, {"smiles": "NS(=O)(=O)c1ccc(NC=C2C(=O)Nc3ccc4ncsc4c32)cc1", "inhibition": 79}, {"smiles": "CS(=O)(=O)CCNCc1nc(-c2ccc3ncnc(Nc4ccc(OCc5cccc(C(F)(F)F)c5)cc4)c3c2)cs1", "inhibition": 3.34}, {"smiles": "CCS(=O)(=O)c1ccc(OC)c(Nc2nccc(N(C)c3ccc4c(C)n[nH]c4c3)n2)c1", "inhibition": 15.6}, {"smiles": "Nc1nccc(-c2c(-c3ccc(F)cc3)ncn2CCCN2CCOCC2)n1", "inhibition": 8.06}, {"smiles": "COC(=O)c1ccc2c(c1)C(=Cc1cc(Br)c(O)c(Br)c1)C(=O)N2", "inhibition": 84.7}, {"smiles": "COc1cc2ncnc(Nc3ccc4c(cnn4Cc4ccccc4)c3)c2cc1OC", "inhibition": 9.55}, {"smiles": "O=S(=O)(CCOCc1ccc(-c2ccc3ncnc(Nc4ccc(OCc5cccc(F)c5)c(Cl)c4)c3c2)o1)c1ccccc1", "inhibition": 7}, {"smiles": "NC(=O)c1sc(-n2cnc3ccccc32)cc1OCc1ccccc1Br", "inhibition": 11.3}, {"smiles": "NS(=O)(=O)c1cccc(-c2cc3ccncc3cc2OCc2ccccc2)c1", "inhibition": 11.1}, {"smiles": "Cc1cc(Cl)cc2c1NC(=O)C2=NNc1ccc(S(N)(=O)=O)cc1", "inhibition": 56.5}, {"smiles": "Oc1cccc(-c2nc(-c3ccccc3)[nH]c2-c2ccncc2)c1", "inhibition": 11.6}, {"smiles": "COC(=O)Nc1nc2cc(Oc3ccc(NC(=O)Nc4cccc(Br)c4)cc3)ccc2[nH]1", "inhibition": 5.51}, {"smiles": "Nc1nccc(C#Cc2cncnc2Nc2ccc(OCc3cccc(F)c3)c(Cl)c2)n1", "inhibition": 5.46}, {"smiles": "O=C1Nc2ccc(-c3cccnc3)cc2C1=Cc1cc(Br)c(O)c(Br)c1", "inhibition": 91.6}, {"smiles": "Nc1ccc(C#Cc2cncnc2Nc2ccc(OCc3cccc(F)c3)c(Cl)c2)cc1", "inhibition": 0.49}, {"smiles": "NS(=O)(=O)c1cccc(Nc2cc(-c3ccc(F)cc3)n[nH]2)c1", "inhibition": 69.9}, {"smiles": "CCS(=O)(=O)c1ccc(OC)c(Nc2ncc(-c3cccc(OC)c3)o2)c1", "inhibition": 25.9}, {"smiles": "CCn1c(-c2nonc2N)nc2ccc(F)cc21", "inhibition": 9.77}, {"smiles": "O=C1Nc2ccccc2/C1=C/Nc1ccc2[nH]c(=O)[nH]c2c1", "inhibition": 75.4}, {"smiles": "CS(=O)(=O)Nc1cccc(-c2ccc3c(NC(=O)C4CC4)n[nH]c3c2)c1", "inhibition": 6.35}]}]}
